Screening results as filed in PubChem BioAssay.
TGFb inhibitor: blocks TGF-b signaling; HepG2 CAGA-GFP TGF-b/SMAD3 reporter, GFP fluorescence, 18 h; TGF-beta stimulated, 500 pg/mL final; Potency, µM (highest dose often 46.1 µM), inactives show top-dose activity, negative = inhibition, actives largely listed as inhibitors; 410,000 tested, 1.2% active; AID 588855; further: on the % scale 0 is the no-effect control and ±100 the full control effect; nearly all actives have a fitted effect of over 65% in size
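Using HEPG2 CAGA-GFP reporter cells at 1000 cells/well, we pinned test compounds, stimulated with recombinant TGF-beta (500 pg/mL final) and measured total well GFP after 18 h.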
ATXN2 expr inh: reduces ATXN2 reporter expression in HEK-293 cells; HEK-293 ATXN2-luciferase reporter, luminescence, 24 h; Potency, µM (top dose mostly 57 µM), for the others: top-dose activity change, negative = inhibition, hits mostly inhibitors; 360,000 tested, 0.72% active; AID 1745845; further: on the % scale 0 is the no-effect control and ±100 the full control effect; nearly all actives have a fitted effect of over 55% in size
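ATXN2-luciferase reporter cells (luciferase flanked by upstream and downstream ATXN2 gene portions) were treated 24 h at 37 °C with compounds at up to 57 uM. SteadyGlo luminescence gave expression; GF-AFC fluorescence gave viability.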
RORg inh: ROR gamma (mouse) transcription inhibition; Potency, µM (titrated, usually from 53.6 µM), for the others: at the top dose activity change, negative = inhibition, most hits filed as inhibitors; 310,000 tested, 5.4% active; Drosophila S2 Gal4-RORgamma UAS-luciferase reporter, 20 h; P51450; further: on the % scale 0 is the no-effect control and ±100 the full control effect; nearly all actives have a fitted effect of over 60% in size
Target sequence (P51450 whole entry, looked up, the tested form may be a part): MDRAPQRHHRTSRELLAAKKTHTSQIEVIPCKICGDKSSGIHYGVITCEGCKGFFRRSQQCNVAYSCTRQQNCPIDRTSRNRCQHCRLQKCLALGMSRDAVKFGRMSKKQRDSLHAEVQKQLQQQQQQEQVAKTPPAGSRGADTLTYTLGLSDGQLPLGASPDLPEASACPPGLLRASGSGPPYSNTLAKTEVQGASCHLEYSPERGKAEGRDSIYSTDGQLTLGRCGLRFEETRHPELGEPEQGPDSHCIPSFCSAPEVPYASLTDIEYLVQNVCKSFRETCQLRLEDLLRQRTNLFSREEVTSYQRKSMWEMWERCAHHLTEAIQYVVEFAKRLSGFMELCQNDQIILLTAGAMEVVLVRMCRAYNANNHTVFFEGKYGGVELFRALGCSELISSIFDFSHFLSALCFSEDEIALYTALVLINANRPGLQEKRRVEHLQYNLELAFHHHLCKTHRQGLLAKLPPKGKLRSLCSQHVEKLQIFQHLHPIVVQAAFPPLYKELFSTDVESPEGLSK
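Drosophila Schneider cells stably carrying a metallothionein-driven Gal4 DBD–ROR gamma fusion and a UAS-Photinus luciferase reporter were exposed to compound for 1 hr, then induced with copper sulfate (700 uM final) for 20 hr at ambient temperature before luminescence reading.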
VP16 counter: counter-screen for ROR gamma inhibitors: Gal4-VP16 reporter | 310,000 tested, 3.5% active | Drosophila S2 Gal4-VP16 UAS-luciferase, luminescence, 20 h | Potency, µM (series often up to 53.6 µM), without a hit: top-dose activity, negative = inhibition, actives largely listed as inhibitors | AID 2546;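 further: Gal4-VP16 expression switched on by copper sulfate through the metallothionein promoter; on the % scale 0 is the no-effect control and ±100 the full control effect; nearly all actives have a fitted effect of over 50% in size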
ATXN viability: cell viability loss in ATXN counter-screen | S2 cells (HEK-293 line with an ATXN2-luciferase reporter) viability, CellTiter-Fluor protease fluorescence, 24 h | Potency, µM (titrated, usually from 56.7 µM), usual class: cytotoxic | 400,000 tested, 0.49% active; further: nearly all actives have a fitted effect of over 40% in size
HepG2 tox-1: counter-screen for TGF-b inhibitors: cytotoxicity in HepG2 cells; AID 588856; Potency, µM (top dose mostly 46.1 µM), for inactives: top-dose activity change, negative = cytotoxicity, usual class: cytotoxic; 410,000 tested, 0.76% active; HepG2 CAGA-GFP viability, ATP luminescence, 18 h
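HepG2 CAGA-GFP cells (1000/well, DMEM with 1% FBS) received compound, then TGF-beta at 500 pg/mL final, and were incubated 18 hours at 37 degrees C. Viability was read by CellTiter-Glo luminescence. Media-only wells were set as complete cell-killing and DMSO as no toxicity.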
TGFb CAGA inh: TGF-b pathway inhibition, cherry-pick retest; shares compounds with TGFb inhibitor; HepG2 CAGA-GFP TGF-b reporter, GFP fluorescence, 18 h; cells stimulated with TGF-beta, 500 pg/mL; Potency, µM (top dose mostly 46.1 µM), inactives show at the highest dose activity, negative = inhibition, hits mostly inhibitors; 1,600 tested, 63% active; further: on the % scale 0 is the no-effect control and ±100 the full control effect; nearly all actives have a fitted effect of over 65% in size
HepG2 tox-2: toxic to HepG2 cells in TGF-b counterscreen | Potency, µM (titrated, usually from 46.1 µM), for the others: at the top dose activity, negative = cytotoxicity, most hits filed as inhibitors | 1,600 tested, 27% active | AID 720535 | shares compounds with TGFb inhibitor | HepG2 CAGA-GFP viability, ATP luminescence, 18 h; cells stimulated with TGF-beta, 500 pg/mL; further: on the % scale 0 is the no-effect control and ±100 the full control effect; nearly all actives have a fitted effect of over 70% in size
CCL64 TGFb inh: blocks TGF-b signaling in CCL64 reporter cells. shares compounds with TGFb inhibitor. Potency, µM (series often up to 46.1 µM), without a hit: at the highest dose activity, negative = inhibition, hits mostly inhibitors. 1,600 tested, 41% active. CCL64 CAGA-GFP reporter, TGF-b stimulated, GFP fluorescence, 18 h; further: nearly all actives have a fitted effect of over 65% in size
TGFb COP inh: blocks TGF-b signaling in HepG2 COP reporter | AID 720537 | HepG2 COP-GFP TGF-b reporter, GFP fluorescence, 18 h; cells stimulated by added recombinant TGF-beta | 1,600 tested, 3% active | Potency, µM (top dose mostly 46.1 µM), for inactives: top-dose activity, negative = inhibition, actives largely listed as inhibitors | shares compounds with TGFb inhibitor; further: nearly all actives have a fitted effect of over 70% in size
Starred values were filed as active, the others as inactive; i = inactive; ? = inconclusive; nt = no result given. A selection: hits, their analogues and other compounds. The true share with any hit is near 6.3%. The call rests on the fitted dose curve; in most records, active means well fitted curve in the direction sought with a large enough effect; inconclusive means small, poorly fitted or top-dose-only effect, or another doubt; inactive means no such curve, though single readings can be large; an effect the other way counts as inactive or inconclusive. Potency means the concentration at half of the fitted maximal effect.

SMILES	TGFb inhibitor	ATXN2 expr inh	RORg inh	VP16 counter	ATXN viability	HepG2 tox-1	TGFb CAGA inh	HepG2 tox-2	CCL64 TGFb inh	TGFb COP inh
O=C(NC(c1ccccc1)c1ccc2ccccc2n1)C1CCN(CCOc2ccc(Cl)cc2Cl)CC1 (configuration not stated)	10µM*	?	nt	nt	i	-93%	?	18µM*	?	?
Cc1cc(OCC(=O)NC(C)C)ccc1Cl	0%	14%	1%	-7%	i	-12%	nt	nt	nt	nt
COC(=O)[C@@H]1CCCN1Cc1ccc2c(c1)CN(Cc1nccs1)CCO2	nt	nt	nt	nt	i	nt	nt	nt	nt	nt
C[C@@H]1CN([C@H](C)CO)C(=O)c2cc(NC(=O)Cc3ccccc3)ccc2O[C@H]1CN(C)Cc1ccc(Oc2ccccc2)cc1	11µM*	?	nt	nt	?	-25%	?	?	16µM*	83%
Cc1ccc(-n2nc(C)c3c(C)cc(=O)n(CC(=O)Nc4cccc(C)c4C)c32)cc1	-5%	1%	nt	nt	i	4%	nt	nt	nt	nt
FC(F)(F)c1ccccc1Cc1c(-c2ccccc2)nc2ccc(Cl)cn12	16µM*	40%	nt	nt	i	-23%	?	-16%	-1%	7%
CCC1(OC(=O)CN(C)C)C(=O)OCc2c1cc1n(c2=O)Cc2cc3c(N)cccc3nc2-1 (configuration not stated)	3.2µM*	?	nt	nt	?	3%	5.8µM*	1.8µM*	?	16%
O=[N+]([O-])c1cccc(SSc2cccc([N+](=O)[O-])c2)c1	?	-12%	nt	nt	?	-25%	nt	nt	nt	nt
COc1ccc(/C=C/C(=O)Nc2ccccc2C(F)(F)F)cc1OC	-1%	3%	1%	-5%	?	3%	nt	nt	nt	nt
Cc1c(C(=O)Nc2ccccc2Cl)sc2ncnc(N(C)C3CCCCC3)c12	-2%	5%	nt	nt	i	-9%	nt	nt	nt	nt
O=C(COCc1cc(-c2ccc(F)cc2)on1)Nc1cc(Cl)cc(Cl)c1	24%	nt	nt	nt	nt	-1%	nt	nt	nt	nt
Cc1ccc(N2CCN(C(=O)c3ccccc3)CC2)c(C)c1	10µM*	-25%	12%	-1%	i	-31%	?	7%	18µM*	15%
CC(=O)N(C1=C(Cl)C(=O)c2ccccc2C1=O)C1CCCCC1	2.8µM*	?	10µM*	11µM*	nt	-89%	3.3µM*	8.2µM*	4.6µM*	10µM*
O=c1[nH]c2ccccc2cc1-c1nnn(-c2ccc(Cl)c(Cl)c2)n1	?	-1%	nt	nt	i	-17%	-3%	7%	7%	2%
CCCCOC(=O)c1ccc(NC(=O)CSc2nc3c(c(=O)[nH]2)CCCC3)cc1	-1%	-1%	nt	nt	i	0%	nt	nt	nt	nt
Cc1nc(Sc2nnnn2C2CC2)c2c(-c3ccccc3)csc2n1	10%	nt	nt	nt	nt	3%	nt	nt	nt	nt
CS(=O)(=O)c1ccc(C(=O)OCC(=O)NC(=O)C2CCCCC2)cc1[N+](=O)[O-]	10µM*	nt	11µM*	?	nt	-116%	12µM*	?	?	?
C[C@H](CO)N1C[C@H](C)[C@@H](CN(C)C(=O)Nc2ccc(C(F)(F)F)cc2)Oc2ccc(NS(=O)(=O)c3ccccc3)cc2C1=O	6.3µM*	0%	nt	nt	?	-16%	?	1%	?	1%
O=C(Nc1nnc(-c2cccs2)o1)c1cc(-c2ccccc2)nc2ccccc12	11µM*	?	1.4µM*	2.5µM*	?	-11%	12µM*	?	15µM*	27%
COc1cc([N+](=O)[O-])cc(/C=N/NC(=O)c2cccnc2)c1O	-25%	nt	-21%	-16%	i	-33%	nt	nt	nt	nt
COc1ccc(CN2CCC(C(=O)NC(C)c3cccc4ccccc34)CC2)cc1 (configuration not stated)	9%	0%	nt	nt	i	-14%	nt	nt	nt	nt
O=C(/C=C\c1ccco1)Nc1nc(-c2ccccc2)cs1	0%	33%	?	-19%	i	1%	nt	nt	nt	nt
CCC(CO)Oc1cc(NCc2ccccc2)c2ncn(C(C)C)c2c1 (configuration not stated)	?	-22%	nt	nt	?	-28%	nt	nt	nt	nt
NCCCC[C@H]1CNC(=S)N1CC1CCCCC1	-25%	1%	-7%	4%	i	-3%	nt	nt	nt	nt
CCOC(=O)[C@@H](C)N(C(=O)OC(C)(C)C)S(=O)(=O)N(Cc1ccccc1)[C@@H](C(=O)OC)C(C)C	?	nt	nt	nt	nt	-48%	nt	nt	nt	nt
O=C(N/N=C/c1cccnc1)c1ccc([N+](=O)[O-])cc1	-16%	-3%	-5%	2%	i	-3%	nt	nt	nt	nt
